We go through 40 compounds from PubChem BioAssay (NCATS).

Unmarked numbers belong to inactive results. No rule for the calls is given here.
Potency is read from the fitted curve at half-maximal effect.

For this experiment, the system named is HIV-1 nucleocapsid protein NCp7 (binding to TG oligonucleotide). The experiment in a line: HIV Nucleocapsid (AID 346).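 Also: potency is for inhibitors that block NC binding and lower polarization.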 The settings on record: HIV-1 NC / fluorescein-TGTGTGTG probe, fluorescence polarization. In a few lines: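 Fluorescence polarization readout: labelled TG4xF oligo (10 nM) with 100 nM nucleocapsid protein, high-salt (250mM NaCl) Hepes pH 7.5 buffer containing zinc and fresh reducing agents. Compounds added by pin tool; incubation 1 hr, room temperature.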
(Polarisation of emitted light reports the rotation of a fluorescent probe.)
`COc1ccccc1CN1CCC2(CC1)CCN(C(=O)c1cc(C(F)(F)F)cc(C(F)(F)F)c1)CC2`: the Potency is above 20 µM.
As to `COc1ccc(Oc2ncc3nc(CCc4ccccc4)c(=O)n(C)c3n2)cc1`, the Potency was above 20 µM.
For `COCC(=O)N1CCC2(CCCN(C(=O)Nc3cccc(F)c3)C2)CC1`, the Potency is above 20 µM.
As for `COC(=O)N1CCC2(CC1)CCN(c1ccccn1)CC2`, the figure is above 20 µM; as for `O=c1cnc2cnc(OCc3ccccc3)nc2n1CCc1ccccc1`, above 20 µM.
Under `O=c1c(-c2ccccc2)nc2cnc(Nc3ccccc3)nc2n1Cc1cccs1` stands above 20 µM; under `O=C(c1cnccn1)N1CCC[C@@]2(CCN(Cc3cc(C(F)(F)F)cc(C(F)(F)F)c3)C2)C1`, above 20 µM; under `CCNc1ncc2nc(C)c(=O)n(CCOC)c2n1`, above 20 µM.
Under `Cn1c(=O)c(CCc2ccccc2)nc2cnc(OCc3ccccc3)nc21` stands above 20 µM; under `O=C(Nc1cccc(F)c1)N1CCCC2(CCN(C(=O)c3ccco3)CC2)C1`, above 20 µM.
Turning to `COc1ccccc1CNc1ncncc1-c1ccc2c(c1)OCO2`, the Potency is above 20 µM.
As for `CC(C)CN1CCC2(CC1)CCN(C(=O)c1csnn1)CC2`, the figure is above 20 µM.
Under `c1ccc(CNc2nc(-c3ccc4c(c3)OCO4)nc3ccccc23)cc1` stands above 20 µM.
As for `Fc1ccc(Nc2ccnc(-c3ccc4c(c3)OCO4)n2)cc1`, the figure is above 20 µM; as for `COc1cccc(Cn2c(=O)c(-c3cn(C)c4ccccc34)nc3cnc(OC)nc32)c1`, above 20 µM; as for `CN(C)c1ncc2nc(-c3ccc(Cl)cc3)c(=O)n(CCC#N)c2n1`, above 20 µM.
On to `COc1ccc(-n2c(=O)c(-c3cccc(C#N)c3)nc3cnc(N4CCNCC4)nc32)cc1`, for which the Potency was above 20 µM.
Under `Cn1cc(-c2nc3cnc(Oc4ccccc4)nc3n(C3CC3)c2=O)c2ccccc21` stands above 20 µM; under `COCCn1c(=O)cnc2cnc(N3CCN(C)CC3)nc21`, above 20 µM; under `O=C(c1ccco1)N1CCC2(CCN(Cc3nccs3)CC2)CC1`, above 20 µM.
As to `COc1cccc(Cn2c(=O)c(-c3cc(F)cc(F)c3)nc3cnc(OC)nc32)c1`, the Potency is above 20 µM.
As for `COC(=O)N1CCC2(CCN(C(=O)NC(C)C)CC2)CC1`, the figure is above 20 µM; as for `Cn1cccc1C(=O)N1CCC2(CC1)CCN(c1ccccn1)CC2`, above 20 µM.
As for `COC(=O)N1CCC2(CCCN(c3ncccn3)C2)CC1`, the figure is above 20 µM; as for `Cc1ccccc1-c1cc(N(C)Cc2ccco2)ncn1`, above 20 µM.
Under `O=c1c(-c2ccccc2)nc2cncnc2n1C1CC1` stands above 20 µM; under `Cc1cnc(CNc2ccnc(-c3ccccc3C)n2)cn1`, above 20 µM.
As to `COc1ccc(CNc2ccnc(-c3cccc(NS(C)(=O)=O)c3)n2)c(OC)c1`, the Potency is above 20 µM.
As for `CCNc1ncc2nc(-c3ccc(F)cc3)c(=O)n(-c3ccc(OC)cc3)c2n1`, the figure is above 4 µM.
Under `COCCn1c(=O)c(C)nc2cnc(Nc3cccc(OC)c3)nc21` stands above 20 µM.
Turning to `N#CCCn1c(=O)c(-c2ccc(Cl)cc2)nc2cnc(N3CCOCC3)nc21`, the Potency was above 20 µM.
With `N#Cc1cccc(-c2nc3cnc(N4CCOCC4)nc3n(C[C@H]3CCCO3)c2=O)c1`, the Potency was above 20 µM.
As for `O=C(Nc1cccc(F)c1)N1CCC2(CC1)CCN(C(=O)c1cnccn1)CC2`, the figure is above 20 µM; as for `COc1ccc(Oc2ncc3nc(C)c(=O)n(C[C@H]4CCCO4)c3n2)cc1`, above 20 µM; as for `COc1ccccc1-c1ccc2ncnc(N3CCN(C)CC3)c2c1`, above 20 µM.
Under `CS(=O)(=O)Nc1cccc(-c2ccc3ncnc(NCc4cccs4)c3c2)c1` stands above 20 µM.
Under `O=C(c1cccc(F)c1)N1CCC2(CC1)CCN(C(c1ccccc1)c1ccccc1)CC2` stands above 20 µM; under `Cc1nc2cnc(OCc3ccccc3)nc2n(CCC#N)c1=O`, above 20 µM; under `c1ccc(-c2ccc(N3CC[C@@]4(CCCNC4)C3)cc2)cc1`, above 20 µM.
Turning to `COCCn1c(=O)c(-c2ccc(F)cc2)nc2cncnc21`, the Potency was above 20 µM.
